Columns and labels:
Assay in all cases: DAPPL (digital affinity profiling via proximity ligation, sequencing); 10 mM Tris-HCl pH 7.5, 50 mM NaCl, 1 mM DTT, 4% glycerol, room temperature, 30 min; GST-TFs on glutathione beads, 16-mer random dsDNA library, 0.1% formaldehyde crosslink after washing; high values mean tight binding
FEV = biological target: T1, FEV (Homo sapiens, UniProt Q99581 1-238); details: protein: recombinant; tags: N-terminal GST; dsDNA, one strand shown
T1 sequence: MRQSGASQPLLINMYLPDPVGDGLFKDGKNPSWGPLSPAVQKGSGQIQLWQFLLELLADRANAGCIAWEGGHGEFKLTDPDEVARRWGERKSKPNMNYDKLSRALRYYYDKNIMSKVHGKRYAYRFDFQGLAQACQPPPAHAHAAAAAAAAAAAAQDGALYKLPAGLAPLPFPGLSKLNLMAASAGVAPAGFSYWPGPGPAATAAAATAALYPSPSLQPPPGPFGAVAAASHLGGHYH
Method in brief: (§1)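 GST fusions of human transcription factors were expressed in yeast and captured with glutathione beads. Once given DNA barcodes and pooled alongside a tag-only sample, they were incubated for 30 min at room temperature with 200 nmole of a random double-stranded 16-mer DNA library in Tris/NaCl/DTT/glycerol buffer, then washed, crosslinked (0.1% formaldehyde), proximity-ligated, PCR-amplified and sequenced on an Illumina NextSeq500. The binding signal of each hexamer is its read frequency for a factor divided by its frequency for the tag-only sample.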

ETV5 = ETV5 (Homo sapiens, UniProt P41161 1-510); details: protein: recombinant; tags: N-terminal GST; dsDNA, one strand shown
Method in brief: as §1

HSF1 = HSF1 (Homo sapiens, UniProt Q00613 1-529); details: protein: recombinant; tags: N-terminal GST; chain copies: 3; dsDNA, one strand shown
Method in brief: as §1

SPIC = biological target: T2, SPIC (Homo sapiens, UniProt Q8N5J4 1-248); details: protein: recombinant; tags: N-terminal GST; dsDNA, one strand shown
T2 sequence: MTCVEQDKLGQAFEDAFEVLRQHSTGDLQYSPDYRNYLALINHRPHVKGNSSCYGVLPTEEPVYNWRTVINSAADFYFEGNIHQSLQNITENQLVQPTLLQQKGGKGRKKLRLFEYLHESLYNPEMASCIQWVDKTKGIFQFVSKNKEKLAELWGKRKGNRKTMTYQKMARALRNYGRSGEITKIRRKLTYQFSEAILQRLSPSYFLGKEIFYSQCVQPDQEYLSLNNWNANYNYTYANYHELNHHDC
Method in brief: as §1

ELF4 = ELF4 (Homo sapiens, UniProt Q99607 1-663); details: protein: recombinant; tags: N-terminal GST; dsDNA, one strand shown
Method in brief: as §1

ELK4 = biological target: T3, ELK4 (Homo sapiens, UniProt P28324-2 1-405); details: protein: recombinant; tags: N-terminal GST; dsDNA, one strand shown
T3 sequence: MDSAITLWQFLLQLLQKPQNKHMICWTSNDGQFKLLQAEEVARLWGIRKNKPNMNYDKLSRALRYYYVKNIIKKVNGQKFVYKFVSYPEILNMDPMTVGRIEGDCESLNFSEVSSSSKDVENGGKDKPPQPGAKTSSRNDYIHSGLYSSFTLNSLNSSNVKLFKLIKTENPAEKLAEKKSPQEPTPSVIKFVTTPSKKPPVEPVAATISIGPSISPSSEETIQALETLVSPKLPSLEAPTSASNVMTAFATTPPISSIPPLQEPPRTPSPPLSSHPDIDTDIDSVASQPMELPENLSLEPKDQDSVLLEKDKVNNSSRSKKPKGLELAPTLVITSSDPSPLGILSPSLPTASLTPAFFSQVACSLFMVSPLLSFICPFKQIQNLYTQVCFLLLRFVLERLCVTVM
Method in brief: as §1

ETV2 = biological target: T4, ETV2 (Homo sapiens, UniProt O00321 1-342); details: protein: recombinant; tags: N-terminal GST; dsDNA, one strand shown
T4 sequence: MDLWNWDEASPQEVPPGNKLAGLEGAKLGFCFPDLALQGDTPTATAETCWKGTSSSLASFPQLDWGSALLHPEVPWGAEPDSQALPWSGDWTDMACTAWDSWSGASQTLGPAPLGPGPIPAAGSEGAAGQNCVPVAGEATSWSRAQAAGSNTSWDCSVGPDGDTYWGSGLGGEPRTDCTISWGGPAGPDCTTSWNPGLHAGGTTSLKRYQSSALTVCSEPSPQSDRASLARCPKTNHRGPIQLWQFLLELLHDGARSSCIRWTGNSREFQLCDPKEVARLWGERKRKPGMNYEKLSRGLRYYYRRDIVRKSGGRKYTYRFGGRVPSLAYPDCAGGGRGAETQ
Method in brief: as §1

ELF3 = biological target: T5, ELF3 (Homo sapiens, UniProt P78545 1-371); details: protein: recombinant; tags: N-terminal GST; dsDNA, one strand shown
T5 sequence: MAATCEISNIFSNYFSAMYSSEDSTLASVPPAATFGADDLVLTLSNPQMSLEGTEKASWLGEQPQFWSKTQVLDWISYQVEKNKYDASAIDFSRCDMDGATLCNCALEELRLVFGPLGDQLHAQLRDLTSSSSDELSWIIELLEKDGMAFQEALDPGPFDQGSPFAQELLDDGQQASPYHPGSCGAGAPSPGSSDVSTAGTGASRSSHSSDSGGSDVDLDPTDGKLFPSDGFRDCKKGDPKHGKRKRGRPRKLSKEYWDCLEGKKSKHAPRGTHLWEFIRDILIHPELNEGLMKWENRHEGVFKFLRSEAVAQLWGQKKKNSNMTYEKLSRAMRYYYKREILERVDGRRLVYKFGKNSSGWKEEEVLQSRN
Method in brief: as §1

CRX = CRX (Homo sapiens, UniProt O43186 1-299); details: protein: recombinant; tags: N-terminal GST; dsDNA, one strand shown
Method in brief: as §1

ETV1 = ETV1 (Homo sapiens, UniProt P50549 1-477); details: protein: recombinant; tags: N-terminal GST; dsDNA, one strand shown
Method in brief: as §1

ERF = biological target: T6, ERF (Homo sapiens, UniProt P50548 1-548); details: protein: recombinant; tags: N-terminal GST; dsDNA, one strand shown
T6 sequence: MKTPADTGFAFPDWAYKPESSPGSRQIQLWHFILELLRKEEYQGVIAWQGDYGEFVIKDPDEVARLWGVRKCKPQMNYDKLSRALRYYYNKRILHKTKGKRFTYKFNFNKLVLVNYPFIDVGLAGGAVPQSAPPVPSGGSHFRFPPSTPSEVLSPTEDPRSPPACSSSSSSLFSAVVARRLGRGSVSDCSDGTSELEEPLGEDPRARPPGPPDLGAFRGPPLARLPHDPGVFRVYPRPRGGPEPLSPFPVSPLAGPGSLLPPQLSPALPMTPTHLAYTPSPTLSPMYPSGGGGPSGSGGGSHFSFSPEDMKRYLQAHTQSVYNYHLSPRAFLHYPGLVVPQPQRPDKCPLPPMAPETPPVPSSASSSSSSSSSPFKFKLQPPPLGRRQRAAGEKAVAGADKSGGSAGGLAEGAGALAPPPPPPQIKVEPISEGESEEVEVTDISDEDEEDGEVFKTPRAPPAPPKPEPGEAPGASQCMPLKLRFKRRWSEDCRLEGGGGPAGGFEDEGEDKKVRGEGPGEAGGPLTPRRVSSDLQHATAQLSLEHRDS
Method in brief: as §1

ETV3L = biological target: T7, ETV3L (Homo sapiens, UniProt Q6ZN32 1-361); details: protein: recombinant; tags: N-terminal GST; dsDNA, one strand shown
T7 sequence: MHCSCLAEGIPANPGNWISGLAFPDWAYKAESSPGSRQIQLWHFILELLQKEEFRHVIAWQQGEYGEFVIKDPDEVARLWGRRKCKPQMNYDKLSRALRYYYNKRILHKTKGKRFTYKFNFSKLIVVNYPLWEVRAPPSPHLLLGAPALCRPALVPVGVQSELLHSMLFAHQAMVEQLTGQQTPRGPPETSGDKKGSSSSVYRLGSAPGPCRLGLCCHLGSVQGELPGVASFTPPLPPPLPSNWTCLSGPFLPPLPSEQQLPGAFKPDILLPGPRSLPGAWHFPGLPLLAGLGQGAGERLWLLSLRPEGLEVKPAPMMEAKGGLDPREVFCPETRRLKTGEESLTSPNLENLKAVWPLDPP
Method in brief: as §1

ETS2 = biological target: T8, ETS2 (Homo sapiens, UniProt P15036 1-469); details: protein: recombinant; tags: N-terminal GST; dsDNA, one strand shown
T8 sequence: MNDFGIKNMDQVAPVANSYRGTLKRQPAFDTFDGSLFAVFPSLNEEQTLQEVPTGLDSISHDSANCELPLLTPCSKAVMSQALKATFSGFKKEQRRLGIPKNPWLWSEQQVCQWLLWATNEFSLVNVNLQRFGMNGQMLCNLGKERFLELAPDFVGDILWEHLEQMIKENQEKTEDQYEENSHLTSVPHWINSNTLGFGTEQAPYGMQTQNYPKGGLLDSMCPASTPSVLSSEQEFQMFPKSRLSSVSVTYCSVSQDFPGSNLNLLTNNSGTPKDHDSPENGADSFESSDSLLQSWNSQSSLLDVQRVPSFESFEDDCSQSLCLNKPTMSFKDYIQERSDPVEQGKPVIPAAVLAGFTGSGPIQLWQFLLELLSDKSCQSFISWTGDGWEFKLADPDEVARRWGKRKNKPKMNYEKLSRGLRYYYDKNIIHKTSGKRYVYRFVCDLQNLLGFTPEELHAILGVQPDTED
Method in brief: as §1

SPDEF = biological target: T9, SPDEF (Homo sapiens, UniProt O95238 1-335); details: protein: recombinant; tags: N-terminal GST; dsDNA, one strand shown
T9 sequence: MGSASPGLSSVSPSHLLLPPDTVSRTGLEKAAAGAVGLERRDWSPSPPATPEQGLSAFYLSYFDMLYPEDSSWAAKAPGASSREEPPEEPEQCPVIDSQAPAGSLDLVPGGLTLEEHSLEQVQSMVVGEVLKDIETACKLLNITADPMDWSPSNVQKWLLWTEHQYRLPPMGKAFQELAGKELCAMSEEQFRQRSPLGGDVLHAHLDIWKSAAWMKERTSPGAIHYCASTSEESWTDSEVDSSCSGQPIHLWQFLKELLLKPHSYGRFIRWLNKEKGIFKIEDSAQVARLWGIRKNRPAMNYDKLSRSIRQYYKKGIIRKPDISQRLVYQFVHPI
Method in brief: as §1

ETV7 = biological target: T10, ETV7 (Homo sapiens, UniProt Q9Y603 1-341); details: protein: recombinant; tags: N-terminal GST; dsDNA, one strand shown
T10 sequence: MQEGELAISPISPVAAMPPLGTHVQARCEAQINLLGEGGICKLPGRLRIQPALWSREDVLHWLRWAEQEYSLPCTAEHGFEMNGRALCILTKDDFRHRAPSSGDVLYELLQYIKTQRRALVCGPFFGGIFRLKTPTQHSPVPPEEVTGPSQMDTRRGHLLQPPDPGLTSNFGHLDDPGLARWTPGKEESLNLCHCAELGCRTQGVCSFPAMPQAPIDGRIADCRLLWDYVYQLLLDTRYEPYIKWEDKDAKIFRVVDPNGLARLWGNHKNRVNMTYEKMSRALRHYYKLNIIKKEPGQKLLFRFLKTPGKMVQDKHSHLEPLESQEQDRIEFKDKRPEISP
Method in brief: as §1

ELF5 = biological target: T11, ELF5 (Homo sapiens, UniProt Q9UKW6-2 1-255); details: protein: recombinant; tags: N-terminal GST; dsDNA, one strand shown
T11 sequence: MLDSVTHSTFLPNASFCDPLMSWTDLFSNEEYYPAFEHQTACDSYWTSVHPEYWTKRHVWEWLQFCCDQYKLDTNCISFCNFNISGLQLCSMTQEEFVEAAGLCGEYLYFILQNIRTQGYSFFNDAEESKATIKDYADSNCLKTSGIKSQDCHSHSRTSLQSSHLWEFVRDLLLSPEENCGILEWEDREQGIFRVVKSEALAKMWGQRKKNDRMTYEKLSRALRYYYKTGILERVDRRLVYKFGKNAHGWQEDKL
Method in brief: as §1

ETV3 = biological target: T12, ETV3 (Homo sapiens, UniProt P41162-2 1-143); details: protein: recombinant; tags: N-terminal GST; dsDNA, one strand shown
T12 sequence: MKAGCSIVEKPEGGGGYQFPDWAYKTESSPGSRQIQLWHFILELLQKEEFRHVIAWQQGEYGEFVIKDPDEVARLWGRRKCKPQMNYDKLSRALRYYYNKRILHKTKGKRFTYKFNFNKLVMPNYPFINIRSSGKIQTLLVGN
Method in brief: as §1

ETV6 = ETV6 (Homo sapiens, UniProt P41212 1-452); details: protein: recombinant; tags: N-terminal GST; dsDNA, one strand shown
Method in brief: as §1

Chain of ETV6 (P41212 whole entry): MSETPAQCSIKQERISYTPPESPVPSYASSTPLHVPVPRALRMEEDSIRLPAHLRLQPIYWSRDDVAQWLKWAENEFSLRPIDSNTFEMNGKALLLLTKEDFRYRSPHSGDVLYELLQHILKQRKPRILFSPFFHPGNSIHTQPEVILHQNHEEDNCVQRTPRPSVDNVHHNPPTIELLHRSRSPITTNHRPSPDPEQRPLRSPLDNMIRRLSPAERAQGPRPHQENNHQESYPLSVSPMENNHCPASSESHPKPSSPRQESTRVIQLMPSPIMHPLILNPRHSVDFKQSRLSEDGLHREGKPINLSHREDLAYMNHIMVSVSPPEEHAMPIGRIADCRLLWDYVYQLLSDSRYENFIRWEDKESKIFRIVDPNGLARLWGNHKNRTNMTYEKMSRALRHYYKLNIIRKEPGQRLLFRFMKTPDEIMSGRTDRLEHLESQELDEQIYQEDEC
Chain of ELF4 (Q99607 whole entry): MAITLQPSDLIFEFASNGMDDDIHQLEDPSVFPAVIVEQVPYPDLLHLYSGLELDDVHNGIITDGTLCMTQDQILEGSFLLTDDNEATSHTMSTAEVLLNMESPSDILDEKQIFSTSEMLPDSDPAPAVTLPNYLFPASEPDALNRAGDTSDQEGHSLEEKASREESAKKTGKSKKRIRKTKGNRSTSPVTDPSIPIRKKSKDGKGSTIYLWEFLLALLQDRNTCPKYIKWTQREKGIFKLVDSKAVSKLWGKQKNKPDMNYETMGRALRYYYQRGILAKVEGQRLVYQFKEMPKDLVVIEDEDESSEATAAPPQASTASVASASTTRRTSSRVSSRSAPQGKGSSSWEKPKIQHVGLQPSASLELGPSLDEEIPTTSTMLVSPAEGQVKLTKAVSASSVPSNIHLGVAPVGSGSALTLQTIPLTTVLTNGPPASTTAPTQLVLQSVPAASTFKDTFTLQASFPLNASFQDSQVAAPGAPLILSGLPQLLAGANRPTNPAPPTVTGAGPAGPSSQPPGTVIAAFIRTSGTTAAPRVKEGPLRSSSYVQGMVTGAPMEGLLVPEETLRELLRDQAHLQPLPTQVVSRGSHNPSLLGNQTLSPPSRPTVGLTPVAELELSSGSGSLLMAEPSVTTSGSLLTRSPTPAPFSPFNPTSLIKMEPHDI
Chain of HSF1 (Q00613 whole entry): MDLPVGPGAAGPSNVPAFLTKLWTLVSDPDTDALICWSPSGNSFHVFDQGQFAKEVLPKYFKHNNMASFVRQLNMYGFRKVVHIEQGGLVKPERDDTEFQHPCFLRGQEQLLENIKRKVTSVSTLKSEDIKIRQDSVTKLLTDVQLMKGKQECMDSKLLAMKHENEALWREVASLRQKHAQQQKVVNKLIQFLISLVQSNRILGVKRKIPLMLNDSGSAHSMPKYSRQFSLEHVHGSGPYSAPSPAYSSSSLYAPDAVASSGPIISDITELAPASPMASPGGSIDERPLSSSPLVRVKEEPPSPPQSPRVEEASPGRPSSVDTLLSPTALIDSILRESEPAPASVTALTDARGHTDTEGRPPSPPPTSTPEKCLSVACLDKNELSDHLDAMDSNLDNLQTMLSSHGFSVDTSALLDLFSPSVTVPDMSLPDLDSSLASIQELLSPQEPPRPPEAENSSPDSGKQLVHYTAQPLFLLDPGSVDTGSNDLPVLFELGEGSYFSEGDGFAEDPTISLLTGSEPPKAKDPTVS
Chain of ETV5 (P41161 whole entry): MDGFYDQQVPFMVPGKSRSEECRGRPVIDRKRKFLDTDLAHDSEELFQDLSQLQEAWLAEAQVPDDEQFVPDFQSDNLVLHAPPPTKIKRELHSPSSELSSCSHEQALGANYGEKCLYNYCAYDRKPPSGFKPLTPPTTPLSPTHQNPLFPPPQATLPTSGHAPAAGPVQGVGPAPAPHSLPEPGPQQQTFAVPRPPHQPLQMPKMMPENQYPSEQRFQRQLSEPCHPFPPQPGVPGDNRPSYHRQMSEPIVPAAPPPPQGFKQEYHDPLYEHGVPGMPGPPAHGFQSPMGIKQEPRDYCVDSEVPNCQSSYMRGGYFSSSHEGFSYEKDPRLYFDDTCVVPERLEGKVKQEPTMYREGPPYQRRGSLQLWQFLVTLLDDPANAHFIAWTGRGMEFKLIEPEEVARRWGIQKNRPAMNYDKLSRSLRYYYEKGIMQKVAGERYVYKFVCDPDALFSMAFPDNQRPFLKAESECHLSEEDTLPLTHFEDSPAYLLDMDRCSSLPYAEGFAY
Chain of ETV1 (P50549 whole entry): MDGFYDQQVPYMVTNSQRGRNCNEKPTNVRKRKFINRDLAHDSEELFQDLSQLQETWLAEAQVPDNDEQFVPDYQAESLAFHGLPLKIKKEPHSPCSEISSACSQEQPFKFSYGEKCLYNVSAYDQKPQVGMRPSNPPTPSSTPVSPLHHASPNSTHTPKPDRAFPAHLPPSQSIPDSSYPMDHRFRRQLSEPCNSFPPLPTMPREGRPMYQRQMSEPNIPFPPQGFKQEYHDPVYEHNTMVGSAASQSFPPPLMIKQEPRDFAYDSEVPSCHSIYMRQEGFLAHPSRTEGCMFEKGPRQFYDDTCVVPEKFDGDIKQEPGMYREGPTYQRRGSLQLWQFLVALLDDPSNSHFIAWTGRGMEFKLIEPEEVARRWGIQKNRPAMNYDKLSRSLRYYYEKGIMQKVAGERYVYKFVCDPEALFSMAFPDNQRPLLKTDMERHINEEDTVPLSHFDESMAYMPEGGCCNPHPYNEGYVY
Chain of CRX (O43186 whole entry): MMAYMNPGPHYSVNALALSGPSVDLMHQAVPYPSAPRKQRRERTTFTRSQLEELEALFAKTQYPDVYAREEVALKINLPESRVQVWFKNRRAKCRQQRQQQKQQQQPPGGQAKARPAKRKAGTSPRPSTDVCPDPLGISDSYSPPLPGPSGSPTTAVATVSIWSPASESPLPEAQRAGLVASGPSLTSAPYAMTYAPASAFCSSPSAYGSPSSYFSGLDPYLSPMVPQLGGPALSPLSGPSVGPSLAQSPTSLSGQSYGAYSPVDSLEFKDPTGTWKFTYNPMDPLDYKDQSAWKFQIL

## TCTCGT
FEV
  binding signal: 1.21 fold enrichment (6-mer frequency, TF over GST control)
ETV5
  binding signal: 1.1 fold enrichment (6-mer frequency, TF over GST control)
HSF1
  binding signal: 2.01 fold enrichment (6-mer frequency, TF over GST control)
SPIC
  binding signal: 1.31 fold enrichment (6-mer frequency, TF over GST control)
ELF4
  binding signal: 1.24 fold enrichment (6-mer frequency, TF over GST control)
ELK4
  binding signal: 1.3 fold enrichment (6-mer frequency, TF over GST control)
ETV2
  binding signal: 1.27 fold enrichment (6-mer frequency, TF over GST control)
ELF3
  binding signal: 1.65 fold enrichment (6-mer frequency, TF over GST control)
CRX
  binding signal: 1.35 fold enrichment (6-mer frequency, TF over GST control)
ETV1
  binding signal: 1.27 fold enrichment (6-mer frequency, TF over GST control)
ERF
  binding signal: 1.16 fold enrichment (6-mer frequency, TF over GST control)
ETV3L
  binding signal: 1.21 fold enrichment (6-mer frequency, TF over GST control)
ETS2
  binding signal: 1.34 fold enrichment (6-mer frequency, TF over GST control)
SPDEF
  binding signal: 1.15 fold enrichment (6-mer frequency, TF over GST control)
ETV7
  binding signal: 1.2 fold enrichment (6-mer frequency, TF over GST control)
ELF5
  binding signal: 1.24 fold enrichment (6-mer frequency, TF over GST control)
ETV3
  binding signal: 1.03 fold enrichment (6-mer frequency, TF over GST control)
ETV6
  binding signal: 1.18 fold enrichment (6-mer frequency, TF over GST control)

Reference: publication PMC7862700, “An all-to-all approach to the identification of sequence-specific readers for epigenetic DNA modifications on cytosine”
